8 compounds from PubChem BioAssay (Tox21) can be followed below.

Assay [1] in a line: Nuclear factor erythroid 2-related factor 2/antioxidant responsive element (Nrf2/ARE) small molecule agonists: qHTS cell viability counter screen in human keratinocytes (AID 1919968; active means well fitted curve in the direction sought with a large enough effect in the repeat runs; an effect the other way counts as inactive or inconclusive; further: nearly all actives have a fitted effect of over 55% in size; further: potency means the concentration at half of the fitted maximal effect). Summed up: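 Stably transfected HaCaT (KeratinoSens), 1,500/well. Test agents in DMSO were applied for 23 h, 37 C/5% CO2. CellTiter-Fluor was incubated 1 h before the fluorescence read.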
Assay [2] in a line: Nuclear factor erythroid 2-related factor 2/antioxidant responsive element (Nrf2/ARE) small molecule agonists: luciferase reporter gene qHTS assay in human keratinocytes (AID 1919969). Further: nearly all actives have a fitted effect of over 35% in size. Further: potency means the concentration at half of the fitted maximal effect.
The target of assay [3] is Gonadotropin-releasing hormone receptor (Homo sapiens) (UniProt P30968). The experiment in a line: Human gonadotropin-releasing hormone receptor (GnRHR) small molecule agonists, calcium flux assay in GnRHR-HEK293 cells (AID 1920063). Further: nearly all actives have a fitted effect of over 35% in size. An outline of the steps: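 Stable human GnRHR HEK293 line. 18 h plating, then calcium dye for 1 h at 37 C. Agonist-mode compound addition from DMSO stocks; fluorescence monitored 3 min.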
In general terms: Calcium flux is commonly read through the fluorescence of an indicator in the cells.

In assay [4] the target is KiSS-1 receptor (Homo sapiens) (UniProt Q969F8). As to the kind of experiment: Human kisspeptin (KISS1R) small molecule agonists, calcium flux assay in KISS1R-HEK293 cells (AID 1920064; active means well fitted curve in the direction sought with a large enough effect in the repeat runs; an effect the other way counts as inactive or inconclusive). An outline of the steps: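 After overnight (18 h) culture at 37 C/5% CO2, human KISS1R-HEK293 cells received calcium dye for 1 h, then test compound; emission at 540 nm (excitation 480 nm) was tracked for 3 min.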

Assay [5] can be described thus: G protein-coupled receptor (GPCR) small molecule agonists, calcium flux assay: HEK293 wild type cell line counter screen (AID 1920065). An outline of the steps:
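Following 18 h incubation at 37 C/5% CO2, plates got calcium dye for 1 h; compounds, ATP or DMSO were then pinned in and fluorescence followed kinetically (480/540 nm).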

The nature of assay [6]: p53 small molecule agonists, cell-based qHTS assay with human liver microsomes (AID 1963577).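 Further: p53 response element beta-lactamase reporter cells with liver microsomes plus NADPH.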 Summed up: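 Reporter activation was measured by LiveBLAzer fluorescence intensity in p53RE-bla cells, which had been exposed to compounds for 16 h at 37 C alongside 0.5 mg/mL human liver microsomes and 0.5 mg/mL NADPH (final concentrations).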
Background: Quantitative high-throughput screening tests each substance at several concentrations.

Assay [7] in a line: p53 small molecule agonists, cell-based qHTS assay with rat liver microsomes (AID 1963578). An outline of the steps: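 Compound in DMSO added to p53RE-bla cells 5 h post-plating; rat microsomes/NADPH 0.5 mg/mL final; 16 h, 37 C; LiveBLAzer 2 h RT.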
Assay [8] in a line: p53 small molecule agonists, cell-based qHTS assay: qHTS cell viability counter screen (AID 1963581). Further: nearly all actives have a fitted effect of over 45% in size. Summed up: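 qHTS counter screen: 16 h compound exposure at 37 C of p53RE-bla HCT-116 cells (4,000 per well, seeded 5 h prior), cell viability by ATP luminescence.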
Assay [9] addresses 5-hydroxytryptamine receptor 2A (Homo sapiens) (UniProt P28223). The experiment in a line: 5-hydroxytryptamine receptor 2A (HTR2A) small molecule agonists, cell-based qHTS assay (AID 1963587). Further: nearly all actives have a fitted effect of over 30% in size. An outline of the steps: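 HTR2A-CHO cells, plated 18 h at 37 C/5% CO2, dye-loaded 1 h at 37 C; compounds in DMSO added by pin tool (agonist mode). Intracellular calcium flux read as kinetic fluorescence on FDSS over 2 min at 1 s intervals.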

Assay [10] concerns the target Muscarinic acetylcholine receptor M1 (Homo sapiens) (UniProt P11229). The experiment in a line: Cholinergic receptor muscarinic 1 (CHRM1) small molecule agonists, cell-based qHTS assay (AID 1963589). Further: nearly all actives have a fitted effect of over 35% in size. Summed up:
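Kinetic fluorescence (1 s intervals) of calcium-sensitive dye in human M1 CHO cells after compound addition; cells pre-incubated 18 h at 37 C/5% CO2 and dye-loaded 1 h.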

Assay [11] can be described thus: cAMP Responsive Elements (CRE) small molecule agonists, cell-based qHTS assay (AID 1963590). An outline of the steps:
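Test agents in DMSO were incubated 3 h at 37 C/5% CO2 with CRE-bla HEK 293T cells seeded 18 h earlier; LiveBLAzer B/G FRET substrate was added and read after 2 h at room temperature.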

The nature of assay [12]: cAMP Responsive Elements (CRE) small molecule antagonists, cell-based qHTS assay (AID 1963591; active means well fitted inhibition curve with a large enough effect in the signal ratio in the repeat runs, not every such curve was filed as active; the % refers to the signal ratio). Summed up:
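Reporter line CRE-bla HEK 293T in dialyzed-FBS DMEM; cells preincubated 18 h, treated 3 h with compound plus NKH477 (0.25 uM final); LiveBLAzer FRET, 2 h RT.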

Assay [13] concerns the target Beta-2 adrenergic receptor (Homo sapiens) (UniProt P07550). The experiment in a line: Adrenergic beta2 receptor (ADRB2) small molecule antagonists, cell-based qHTS assay (AID 1963592). Further: series mostly up to about 92 µM; nearly all actives have a fitted effect of over 50% in size. An outline of the steps:
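Assay format: CHO-ADRB2 cells, 18-20hr seeding at 37C/5% CO2, then compound plus 1nM isoproterenol agonist mix for 0.5hr RT. Homogeneous time-resolved fluorescence cAMP detection after 1hr, expressed as 665/615 nm ratio.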

The target is the same in assay [14]. The experiment in a line: Adrenergic beta2 receptor (ADRB2) small molecule agonists, cell-based qHTS assay (AID 1963593).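 Further: CHO cells stably overexpressing human ADRB2.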 Summed up: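 CHO cells stably over-expressing ADRB2 were plated overnight at 37C, then dosed with compounds plus a stimulation mix containing 100uM IBMX and 25uM Ro-20-1724 for 0.5hr at room temperature. cAMP was measured by HTRF competition, 1hr.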

Assay [15] concerns the target D(2) dopamine receptor (Homo sapiens) (UniProt P14416). The experiment in a line: Dopamine D2 receptor (DRD2) small molecule agonists, cell-based qHTS assay (AID 1963594). Further: nearly all actives have a fitted effect of over 35% in size. Summed up: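 HEK293 cells stably expressing DRD2 were cultured 24 h at 37 C, then given Ro20-1724 (0.1 mM final) and compounds for 10 min at room temperature. NKH477 (200nM) was then added for 30 min. cAMP was read by HTRF.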

Assay [16] shares this target. The experiment in a line: Dopamine D2 receptor (DRD2) small molecule antagonists, cell-based qHTS assay (AID 1963595; active means well fitted inhibition curve with a large enough effect in the signal ratio in the repeat runs, with a control signal flat; the % refers to the signal ratio). Summed up: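 Antagonism was scored as restored cAMP in HEK293-DRD2 cells. These cells were stimulated with 200 nM NKH477 and 12 nM quinpirole for 30 min at room temperature, in the presence of 0.1 mM Ro20-1724.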
The target in assay [17] is 5-hydroxytryptamine receptor 2A (Homo sapiens) (UniProt P28223). As to the kind of experiment: 5-hydroxytryptamine receptor 2A (HTR2A) small molecule antagonists, cell-based qHTS assay (AID 1963586). Further: nearly all actives have a fitted effect of over 45% in size. An outline of the steps:
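CHO cells stably expressing human HTR2A were plated for 18 h at 37 C, then loaded with calcium dye for 1 h. Compounds were preincubated 5 min at room temperature before DOI (4 nM solution) was added. Kinetic fluorescence was read for 3 min.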

Assay [18] in a line: p53 small molecule agonists, cell-based qHTS assay with rat liver microsomes: qHTS cell viability counter screen (AID 1963580). Further: nearly all actives have a fitted effect of over 45% in size. An outline of the steps: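 Luminescent ATP readout (CellTiter-Glo, 30 min at room temperature) reports viability of p53RE-bla HCT-116 cells after 16 h at 37 C with test compounds under metabolic activation by rat liver microsomes and NADPH at 0.5 mg/mL final each.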

Assay [19] can be described thus: p53 small molecule agonists, cell-based qHTS assay (AID 1963582; active means well fitted activation curve with a large enough effect in the signal ratio in the repeat runs, not every such curve was filed as active; the % refers to the signal ratio). Summed up: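 Measured: fluorescence from cleaved LiveBLAzer substrate. System: p53RE-bla cells, 16 h compound treatment at 37 C, 2 h substrate step at room temperature.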
For assay [20], the target named is Muscarinic acetylcholine receptor M1 (Homo sapiens) (UniProt P11229). As to the kind of experiment: Cholinergic receptor muscarinic 1 (CHRM1) small molecule antagonists, cell-based qHTS assay (AID 1963588). Further: nearly all actives have a fitted effect of over 40% in size. Summed up: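 Compounds were tested at 15 concentrations in three independent runs. Dye-loaded CHRM1-CHO cells were exposed 5 min at room temperature before stimulation by acetylcholine added at 50nM. Intracellular calcium was read kinetically on FDSS for 3 min.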

Unmarked numbers belong to inactive results. Inconclusive results are not listed. Active and inactive are the calls of the source. Unless noted, the call rests on the fitted dose curve.

Chain of 5-hydroxytryptamine receptor 2A (Homo sapiens) (P28223 whole entry, looked up): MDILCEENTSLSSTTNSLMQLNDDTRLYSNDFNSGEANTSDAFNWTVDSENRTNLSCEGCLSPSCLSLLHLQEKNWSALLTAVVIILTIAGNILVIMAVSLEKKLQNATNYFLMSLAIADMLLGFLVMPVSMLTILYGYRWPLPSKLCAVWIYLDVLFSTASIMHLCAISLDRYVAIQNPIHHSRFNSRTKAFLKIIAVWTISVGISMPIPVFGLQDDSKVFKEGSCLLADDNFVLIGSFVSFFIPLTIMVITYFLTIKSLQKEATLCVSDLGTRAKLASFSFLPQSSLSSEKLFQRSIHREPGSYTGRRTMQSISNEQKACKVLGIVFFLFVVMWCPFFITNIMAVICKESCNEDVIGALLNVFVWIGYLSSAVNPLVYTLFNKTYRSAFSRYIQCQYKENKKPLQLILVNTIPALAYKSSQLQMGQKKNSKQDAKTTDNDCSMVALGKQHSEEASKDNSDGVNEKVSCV
Chain of Gonadotropin-releasing hormone receptor (Homo sapiens) (P30968 whole entry, looked up): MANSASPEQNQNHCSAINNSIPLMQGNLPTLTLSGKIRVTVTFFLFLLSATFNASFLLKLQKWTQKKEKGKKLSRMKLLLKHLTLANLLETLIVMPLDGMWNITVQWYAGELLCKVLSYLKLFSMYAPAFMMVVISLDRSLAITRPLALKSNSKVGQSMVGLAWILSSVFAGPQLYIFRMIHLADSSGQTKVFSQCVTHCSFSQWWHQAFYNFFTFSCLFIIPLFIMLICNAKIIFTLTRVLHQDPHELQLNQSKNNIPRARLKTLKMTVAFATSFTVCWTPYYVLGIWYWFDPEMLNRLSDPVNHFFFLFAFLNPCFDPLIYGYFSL
Chain of Beta-2 adrenergic receptor (Homo sapiens) (P07550 whole entry, looked up): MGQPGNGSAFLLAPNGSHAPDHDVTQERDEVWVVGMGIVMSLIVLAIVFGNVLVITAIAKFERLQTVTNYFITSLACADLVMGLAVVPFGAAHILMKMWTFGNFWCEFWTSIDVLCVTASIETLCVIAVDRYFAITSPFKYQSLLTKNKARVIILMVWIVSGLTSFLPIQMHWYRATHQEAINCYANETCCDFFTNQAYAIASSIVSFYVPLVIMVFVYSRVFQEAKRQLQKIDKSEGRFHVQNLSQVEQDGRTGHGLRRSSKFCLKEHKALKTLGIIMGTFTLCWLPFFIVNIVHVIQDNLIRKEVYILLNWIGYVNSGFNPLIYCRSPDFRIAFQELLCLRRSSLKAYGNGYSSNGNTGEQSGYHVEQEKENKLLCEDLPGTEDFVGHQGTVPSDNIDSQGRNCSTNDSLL
Chain of Muscarinic acetylcholine receptor M1 (Homo sapiens) (P11229 whole entry, looked up): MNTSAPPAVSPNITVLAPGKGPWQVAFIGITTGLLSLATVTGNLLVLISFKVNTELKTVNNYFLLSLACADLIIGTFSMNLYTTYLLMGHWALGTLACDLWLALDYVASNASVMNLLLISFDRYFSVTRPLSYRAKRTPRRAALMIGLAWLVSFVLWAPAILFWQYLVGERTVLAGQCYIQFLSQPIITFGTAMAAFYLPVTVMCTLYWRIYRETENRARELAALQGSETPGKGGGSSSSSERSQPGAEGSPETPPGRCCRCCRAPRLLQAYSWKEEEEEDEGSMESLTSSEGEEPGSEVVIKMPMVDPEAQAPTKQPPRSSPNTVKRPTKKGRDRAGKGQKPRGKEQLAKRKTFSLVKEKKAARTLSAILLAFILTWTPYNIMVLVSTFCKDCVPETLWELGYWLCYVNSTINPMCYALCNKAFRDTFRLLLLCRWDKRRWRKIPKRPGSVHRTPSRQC
Chain of D(2) dopamine receptor (Homo sapiens) (P14416 whole entry, looked up): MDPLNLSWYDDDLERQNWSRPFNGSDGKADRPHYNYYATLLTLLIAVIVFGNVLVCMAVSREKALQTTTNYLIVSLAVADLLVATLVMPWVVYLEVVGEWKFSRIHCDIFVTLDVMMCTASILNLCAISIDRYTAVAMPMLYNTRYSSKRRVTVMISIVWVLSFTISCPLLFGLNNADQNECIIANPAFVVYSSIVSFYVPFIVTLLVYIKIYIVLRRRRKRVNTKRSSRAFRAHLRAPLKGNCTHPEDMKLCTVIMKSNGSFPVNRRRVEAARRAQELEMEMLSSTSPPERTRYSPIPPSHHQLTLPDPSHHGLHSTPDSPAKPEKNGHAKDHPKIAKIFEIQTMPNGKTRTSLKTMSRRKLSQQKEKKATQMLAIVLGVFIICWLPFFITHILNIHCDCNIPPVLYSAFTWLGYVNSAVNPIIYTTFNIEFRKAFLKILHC
Chain of KiSS-1 receptor (Homo sapiens) (Q969F8 whole entry, looked up): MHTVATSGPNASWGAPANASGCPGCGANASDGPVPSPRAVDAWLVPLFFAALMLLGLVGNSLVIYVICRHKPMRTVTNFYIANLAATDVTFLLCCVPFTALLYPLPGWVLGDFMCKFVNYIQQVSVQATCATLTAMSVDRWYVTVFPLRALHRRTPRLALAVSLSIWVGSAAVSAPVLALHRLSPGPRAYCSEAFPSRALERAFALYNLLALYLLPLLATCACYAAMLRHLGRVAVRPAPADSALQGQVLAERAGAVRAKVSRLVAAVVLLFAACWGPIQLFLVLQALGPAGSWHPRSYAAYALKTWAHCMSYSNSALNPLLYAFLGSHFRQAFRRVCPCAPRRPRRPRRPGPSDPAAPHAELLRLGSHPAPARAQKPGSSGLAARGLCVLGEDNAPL

As for `C=C(C)C(=O)OCC[N+](C)(C)C`, the Potency result in [1], in assay [3], in [6], in [7], in [8] and in [9] was “inactive” each time. Further, the Potency entry in [10], in assay [11], in assay [12], in [13], in [14] and in assay [15] was “inactive” in each case. In assay [16], the Potency entry was “inactive”. For the same compound, the Potency in [2] is 60.9 µM (active). The result in assay [4] and in assay [5] was inactive.
With `C=C1C(CCl)(CCl)C2(Cl)C(Cl)C(Cl)C1(Cl)C2(Cl)Cl` (stereo not given), the Potency is 38.1 µM (active) in [1] and 15.2 µM (active) in assay [2]. The Potency entry in assay [3], in assay [6], in assay [7], in assay [17], in assay [9] and in [10] was “inactive” throughout. For the same compound, the Potency result in assay [14], in [15] and in assay [16] was “inactive” each time. Moreover, the result in [4] and in assay [5] was inactive.
Consider `CCCCCCCCCC(=O)N(C)C`, for which the Potency result in assay [1], in [3], in [6], in assay [18], in assay [8] and in [19] was “inactive” throughout. Moreover, the Potency result in assay [17], in assay [9], in [20], in assay [10], in assay [11] and in [12] was “inactive” in each case. Further, the Potency result in assay [13], in assay [15] and in assay [16] was “inactive” each time. The Potency in assay [2] is 43.9 µM (active). Also, the outcome in [4] and in [5] was inactive.
Consider `CCCCCCC(CCCCCCCCCCC(=O)OCC(COC(C)=O)OC(C)=O)OC(C)=O` (stereo not given), for which the Potency entry in [1], in [2], in assay [3], in assay [6], in assay [7] and in assay [19] was “inactive” in each case. In addition, the Potency entry in assay [17], in [9], in assay [20], in assay [10], in [11] and in assay [12] was “inactive” in each case. For the same compound, the Potency entry in assay [13], in assay [14], in assay [15] and in assay [16] was “inactive” each time. Besides, the result in assay [4] and in [5] was inactive.
As for `O=C(CCCCC(=O)Nc1c(I)cc(I)c(C(=O)O)c1I)Nc1c(I)cc(I)c(C(=O)O)c1I`, the Potency result in assay [1], in assay [2], in assay [3], in assay [6], in [18] and in assay [8] was “inactive” throughout. In addition, the Potency result in assay [19], in assay [17], in [9], in assay [20], in assay [10] and in [12] was “inactive” in each case. For the same compound, the Potency result in [13], in assay [15] and in assay [16] was “inactive” throughout. In addition, the outcome in assay [4] and in assay [5] was inactive.
Turning to `NC1CCN(c2nc3c(cc2F)c(=O)c(C(=O)O)cn3-c2ccc(F)cc2F)C1` (stereo not given), the Potency result in assay [1], in [2], in [3], in assay [6], in assay [7] and in assay [19] was “inactive” in each case. The Potency result in [15] and in assay [16] was “inactive” throughout. Further, the result in assay [4] and in [5] was inactive.
As to `CC1=CP(=O)(c2ccccc2)CC1` (stereo not given), the Potency result in assay [1], in assay [2], in assay [3], in assay [6], in [18] and in [8] was “inactive” each time. Moreover, the Potency entry in [19], in [17], in assay [9], in assay [20], in assay [10] and in assay [11] was “inactive” each time. Besides, the Potency result in assay [12], in [14] and in assay [16] was “inactive” each time. The outcome in [4] and in [5] was inactive.
For the compound `COC[C@H](c1ccc(C(F)(F)F)cc1)N1CCN(C2(C)CCN(C(=O)c3c(C)ncnc3C)CC2)C[C@H]1C`, the Potency entry in assay [1], in [2], in assay [3], in assay [6], in [18] and in assay [8] was “inactive” throughout. Further, the Potency entry in [19], in [17], in assay [9], in assay [10], in [13] and in [14] was “inactive” in each case. The Potency result in assay [15] and in assay [16] was “inactive” throughout. Further, the outcome in assay [4] and in [5] was inactive.
